Reference: ChEMBL document CHEMBL4296182, “CO-ADD screening of NIH NCI Diversity Set V”
For part of these data: Results with a measured potency or affinity are listed apart.

What was measured:
Staphylococcus aureus = assay: Antibacterial activity against Staphylococcus aureus MRSA ATCC 43300 (CO-ADD:GP_020); MIC in CAMBH media using NBS plates, by Resazurin F(560/590); type: functional; settings: Concentration 20 uM, ASSAY_TEST Inhibition of Bacterial Growth, detection method Resazurin, Fluorescence (ex560/em590), MEDIA CAMHB, plate type 384well, CORNING #3640, time 18 hr
Acinetobacter baumannii = assay: Antibacterial activity against Acinetobacter baumannii ATCC 19606 (CO-ADD:GN_034); MIC in CAMBH media using NBS plates, by Resazurin F(560/590); type: functional; settings: Concentration 20 uM, ASSAY_TEST Inhibition of Bacterial Growth, detection method Resazurin, Fluorescence (ex560/em590), MEDIA CAMHB, plate type 384well, CORNING #3640, time 18 hr
Escherichia coli = assay: Antibacterial activity against Escherichia coli ATCC 25922 (CO-ADD:GN_001); MIC in CAMBH media using NBS plates, by Resazurin F(560/590); type: functional; settings: Concentration 20 uM, ASSAY_TEST Inhibition of Bacterial Growth, detection method Resazurin, Fluorescence (ex560/em590), MEDIA CAMHB, plate type 384well, CORNING #3640, time 18 hr
Klebsiella pneumoniae = settings: Concentration 20 uM; ASSAY_TEST Inhibition of Bacterial Growth; detection method Absorption (OD600); MEDIA CAMHB; plate type 384well; NBS; CORNING #3640; time 18 hr
Candida albicans = settings: 20 µM
Cryptococcus neoformans = settings: Concentration 20 uM; ASSAY_TEST Inhibition of Fungal Growth; detection method Resazurin; Absorption (OD600-OD570); plate type 384well; NBS; CORNING #3640

| Structure (SMILES) | Inhibition (Staphylococcus aureus) | Inhibition (Acinetobacter baumannii) | Inhibition (Escherichia coli) | Inhibition (Klebsiella pneumoniae) | Inhibition (Candida albicans) | Inhibition (Cryptococcus neoformans) |
| --- | --- | --- | --- | --- | --- | --- |
| N#CC12CNCC1CN=N2 (centres undefined) | 10.47% | 1.05% | -13.15% | 8.95% | 1.04% | 19.07% |
| NC=C1C(=O)N(c2ccccc2)C(=O)N(c2ccccc2)C1=O | -9.39% | 5.08% | 6.01% | 10.61% | 0.46% | -6.24% |
| CN1C2CCC1[C@@H](COC(=O)c1ccccc1)[C@@H](O)C2 (some centres undefined) | 0.35% | 15.38% | -10.56% | 17.19% | 4.47% | -7.25% |
| CN1C2c3ccccc3C3C4c5ccccc5C(C31)C(C2[N+](=O)[O-])N4C (centres undefined) | 16.96% | 4.34% | 9.05% | 7.01% | 2.24% | -16.47% |
| [Cl-].c1ccc(-c2nn(-c3ccccc3)[n+](-c3ccccc3)n2)cc1 [TETRAZOLIUM RED] | -10.8% | -19.48% | 7.25% | 5.91% | 0.89% | -6.85% |
| CCc1cc2c(cc1-c1csc(CC(=N)NO)n1)C(C)(C)CCC2(C)C | 9.42% | 7.35% | -22.59% | 1.69% | 7.1% | 24.54% |
| O=P(Oc1ccccc1)(Oc1ccccc1)c1ccccc1 | 1.14% | -14.38% | 1.1% | 1.03% | 4.45% | -2.59% |
| COc1ccc2c(c1O)[C@]13CCN(C)[C@H](C2)[C@@H]1CCC(=O)C3 | -1.15% | -13.17% | 7.37% | 14.9% | 0.05% | -12.71% |
| Nc1nc(N)c2cnnn2n1 | -6.46% | -8.05% | -17.28% | 8.25% | 5.35% | 23.1% |
| CN(C)P(=O)(N(C)C)N1CC1 | 13.5% | -2.37% | 15.32% | 12.98% | -1.16% | -11.15% |
| O=C(NC(=O)c1c(F)cccc1F)Nc1cc(Cl)c(F)c(Cl)c1F [TEFLUBENZURON] | 1.58% | -16.27% | 15.1% | 2.21% | -1.38% | -2.13% |
| CN1CCC(c2c[nH]c3ccccc23)C1 (centres undefined) | 10.13% | 1.97% | -8.69% | 8.23% | 0.53% | 10.07% |
| O=C(CF)N(O)c1ccc(/C=C/c2ccccc2)cc1 | -10.86% | -11.91% | 10.97% | 1.67% | 12.6% | -7.92% |
| O=C1C[C@@H]2OCC=C3C[N+]4([O-])CC[C@]56c7ccccc7N1[C@H]5[C@H]2[C@H]3C[C@@H]64 (some centres undefined) | -3.57% | -14.45% | 1.56% | 13.5% | 3.06% | -6.02% |
| COc1ccc(CCNC2(C#N)CCCCC2)cc1OC | 2.96% | -11.77% | 4.72% | 9.13% | 2.4% | -6.07% |
| c1cnc2c(c1)ccc1ncccc12 | 9.5% | -5.64% | 9.97% | 12.45% | 0.86% | -4.19% |
| CCC1CCC(C)N(N=O)C1 (centres undefined) | -0.88% | -14.6% | 6.08% | 7.29% | -0.7% | -1.16% |
| OCC1CN1C1CCCCC1 (centres undefined) | -3.39% | -14.33% | 0.67% | 26.1% | 2.25% | -2.3% |
| O=c1cccc2n1C[C@H]1C[C@@H]2CN2CCCC[C@@H]12 | 6.92% | -12.51% | 5.34% | 8.7% | -0.36% | -3.93% |
| Cc1c(C(=O)c2ccccc2)c2ccccc2n1C | 14.29% | -0.59% | 13.79% | 4.42% | 1.53% | -16.28% |
| CC12CCC3C(CCC4Cc5[nH]c6ccccc6c5CC43C)C1CCC2O (centres undefined) | -0.19% | -0.61% | 16.15% | 10.81% | -1.61% | -15.22% |
| NC(=O)c1ccc(C(=O)Nc2ccc([As](=O)(O)O)cc2)cc1 | 11.66% | 7.33% | 15.44% | 11.59% | -0.15% | -8.21% |
| CC[C@@]1(O)C(=O)OCc2c1cc1n(c2=O)Cc2cc3c(N)cccc3nc2-1 [9-AMINOCAMPTOTHECIN] | 34.7% | -5.64% | 12.69% | 8.25% | 4.9% | -6.8% |
| ClC1=C(Cl)C(Cl)=C(Cl)C1=C/C=C/c1ccccc1 | -15.24% | -5.13% | -15.65% | 6.7% | 5.69% | 2.88% |
